High-throughput results: PubChem, National Center for Advancing Translational Sciences (NCATS)
TDP-43 yeast inh – rescues yeast growth from TDP-43 toxicity; Potency, µM (titrated, usually from 46.1 µM), actives largely listed as activators; TDP-43 expressing yeast growth rescue, BacTiter-Glo, 24 h; 410,000 compounds, 1.8% hits; note: nearly all actives have a fitted effect of over 50% in size
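Growth rescue of TDP-43-toxic yeast measured as ATP luminescence (BacTiter-Glo). Cells grown to mid-log in raffinose, induced in galactose at OD600=0.02, exposed to compound 24 hr at 30 deg C.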
Abeta yeast res – compounds reversing amyloid beta toxicity in yeast; AID 1347071; yeast expressing A-beta42, growth rescue, OD600, 48 h; response scale: 0% DMSO, 100% iron-clioquinol control; 410,000 compounds, 0.063% hits; Potency, µM (series often up to 46.1 µM), usual class: activators; note: nearly all actives have a fitted effect of over 55% in size
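Yeast A-beta toxicity model in growth medium with pinned compounds, 48 h at 30 C; growth read as absorbance at 600 nm. Normalized to FeCl3/clioquinol equimolar mix (positive) and DMSO (negative).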
aSyn yeast inh – inhibitors of alpha-synuclein toxicity in yeast | Yeast expressing alpha-synuclein, growth rescue, BacTiter-Glo, 24 h | Potency, µM (top dose mostly 46.1 µM), actives largely listed as activators | 370,000 compounds, 0.14% hits | AID 652106; note: nearly all actives have a fitted effect of over 65% in size
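Galactose-induced alpha-syn yeast (OD600=0.02, raffinose-pregrown) + pinned cpd, 24 hr, 30 deg C; growth by BacTiter-Glo luminescence. Growth restoration scores as activation.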
FUS yeast rescue – FUS proteinopathy suppression in yeast; S. cerevisiae FUS-expressing, growth rescue, OD600, 24 h; Potency, µM (doses to about 76.6 µM), actives largely listed as activators; 390,000 compounds, 0.24% hits; note: nearly all actives have a fitted effect of over 55% in size
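Cultures pregrown in 2.5% raffinose medium are shifted to minimal medium containing 2% galactose to express toxic FUS. Compounds are tested at several concentrations. After 24hr at 30C, growth is quantified at 600 nm absorbance.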
Hits are given with their value; 0 = inactive; ? = inconclusive; - = not tested or not shown; ! = not active in a repeat; [ ] = dose if it differs, or a comment. Shown are actives, neighbours in structure and some others; about 2.1% of the full set was active somewhere. Calls come from the whole dose curve; as a rule, active = well fitted curve in the direction sought with a large enough effect; inconclusive = small, poorly fitted or top-dose-only effect, or another doubt; inactive = no such curve, though single readings can be large; an effect the other way counts as inactive or inconclusive.

SMILES | TDP-43 yeast inh | Abeta yeast res | aSyn yeast inh | FUS yeast rescue
Cc1ccccc1NS(=O)(=O)c1cc(C(=O)N2CCCC2)ccc1Cl | 0 | 0 | 0 | -
CCOC(=O)c1ccc(NC(=O)c2cn(-c3ccccc3)nc2-c2ccc(OC)c(OC)c2)cc1 | ? | 0 | - | 25µM
Cc1c(Cl)cccc1-n1ncc(C(=O)NCc2cccs2)c1C1CCN(C(=O)OC(C)(C)C)CC1 | 32µM | ? | - | ?
O=C(Nc1c(Cl)cccc1Cl)c1cc(-c2ccc3c(c2)OCO3)on1 | 0 | 0 | - | 0
COc1ccc(-c2onc(C)c2C)cc1S(=O)(=O)NCC(C)c1ccccc1 (stereo unspecified) | 35µM | 0 | - | ?
O=C(CSc1nc2ccccc2n1Cc1cccc(F)c1)NCc1ccccc1 | 22.4µM | 0 | - | 0
CC(=O)Nc1cccc(OCC(=O)Nc2ccc(F)cc2)c1 | 0 | 0 | 0 | 0
CC(C)C(Cl)=NOC(=O)Nc1ccc(F)cc1 | 13µM | 0 | 0 | -
Cc1ccc(SCCNC(=S)Nc2cc(C)ccc2C)cc1 | 14µM | ? | 0 | 0
CCN(c1ccccc1)c1nc(Cl)nc2c1cnn2C | 0 | 0 | 0 | 0
CCCCN1CCc2c([nH]c3ccccc23)C1=O | 0 | 0 | 0 | 0
CCOC1=C2CN(S(=O)(=O)c3ccc(C)cc3)[C@H](c3cccc4ccccc34)C[C@H]2[C@H]2C(=O)N(c3ccccc3)C(=O)[C@H]2C1 | 0 | 0 | 14µM | 0
COCCNC(=O)C(=O)Nc1ccc(Cl)cc1C | 0 | 0 | 0 | 0
N#CCCn1c(SCC(=O)N2CCN(S(=O)(=O)c3ccccc3)CC2)nc2ccccc21 | 0 | 0 | 0 | 0
CCOC(=O)C1CCN(C(=O)c2cc3ccc(OC)cc3[nH]2)CC1 | 0 | 0 | 0 | 0
CC1CCc2c(sc(NC(=O)C3CCCO3)c2C#N)C1 (stereo unspecified) | 0 | 0 | 0 | 0
Cc1ccc(C(=O)O/N=C(\N)c2cccc([N+](=O)[O-])c2)cc1 | 10µM | 0 | 0 | 0
CC1(C(=O)Nc2cccc(OC(F)(F)F)c2)Cc2c(-c3ccc4c(c3)OCO4)ccnc2O1 (stereo unspecified) | 0 | 0 | 3.55µM | 0
Cc1nc2ccccn2c(=O)c1NC(=O)c1cccc(F)c1 | 0 | 0 | - | 0
CCCCCCCCN1C(=O)[C@H](CC(=O)N2CCCC2)C[C@@]2(C(=O)OC)CCCCC=C12 | 0 | ? | 0 | 6.3µM
Cc1ccc(S(=O)(=O)c2cc3c(=O)n4ccccc4nc3n(Cc3ccco3)c2=N)cc1 | 0 | 0 | 0 | 14µM
CCOc1cccc(C(=O)Nc2ccc(N3CCCC3)cc2)c1 | 0[1.82 µM] | 0 | 0 | 0
COc1cccc(COC(=O)c2nn(-c3ccccc3)nc2N)c1 | 35µM! | 0 | 0 | 0
Fc1ccccc1CNCC1CCCO1 (stereo unspecified) | 0 | 0 | 0 | 0
COc1ccc(N2CCN(C(=O)c3cc4c(-c5ccccc5F)nn(C)c4s3)CC2)cc1 | 20µM | 0 | - | ?
SMILES | TDP-43 yeast inh | Abeta yeast res | aSyn yeast inh | FUS yeast rescue
Cc1nn(-c2ccccc2C(=O)O)c(=O)c2ccccc12 | 0 | 0 | 0 | 0
O=[N+]([O-])c1cccc(NC(=S)N2CCCC2)c1 | 0 | 0 | 0 | 0
c1ccc(Oc2ccc(-c3ccn[nH]3)cc2)cc1 | 14µM | 0 | 0 | 0
Cc1ccc2cc(F)c(F)c(F)c2n1 | ? | 0 | 0 | 0
CCOC(=O)c1ccc(NC(=O)CN(C)S(=O)(=O)c2ccc(Br)s2)cc1 | 0 | 0 | 0 | 0
COC(=O)C(C)NC(=S)N1CCN(c2c(F)cc3c(=O)c(C(=O)O)cn(C4CC4)c3c2OC)CC1C (stereo unspecified) | ? | 0 | 0 | 31.6µM
O=C(CSc1ccc2c(c1)OCCO2)Nc1ncccc1O | 0 | 0 | 0 | 0
C/C(=N\Nc1ccccc1Cl)c1ccc(-n2ccnc2)cc1 | 7.1µM | 0 | 0 | 0
CCN(CC)c1ccc(/C=C(/C#N)c2nc3ccccc3[nH]2)c(OC(C)C)c1 | 13µM | 0 | 0 | ?
CCN(CC)CCP(=O)(c1ccccc1)c1ccccc1 | 0 | 0 | 0 | 0
CCc1ccccc1NC(=O)N1CC(CC)Oc2ccc(Cl)cc21 (stereo unspecified) | 0 | 0 | - | ?
O=c1cc(-c2ccc(Cl)cc2)[nH]c2ccccc12 | 0 | 0 | 0 | 0
COc1ccc(OC)c(-c2csc(NC(=O)Cc3ccc(F)cc3)n2)c1 | 14µM | 0 | 0 | 0
CCC(C)NC(=O)[C@H](CSCc1ccccc1)N1Cc2ccccc2C1=O (stereo partly specified) | 0 | ? | 0 | 0
Cc1cc(C)c(NC(=O)/C=C\C(=O)O)c(Cl)c1 | 12.6µM | 0 | 0 | 0
COc1cccc(NC(=O)c2cc3c(=O)n(Cc4cccnc4)ccc3nc2C)c1 | 0 | 0 | - | 0
CC(=O)NCCc1nc(-c2ccc(Cl)cc2)no1 | 0 | 0 | 0 | 0
CCN(C(=O)COC(=O)c1ccc(O)cc1)c1cccc2ccccc12 | ? | 7.94µM | 0 | 0
CCOC(=O)c1ccccc1NC(=O)Cn1c(=O)n(CCC(=O)N2CCc3ccccc3C2)c(=O)c2ccccc21 | 35µM | 0 | - | ?
CC(C)c1ccc(/C=N/Nc2ccc(C(=O)O)cc2)cc1 | 11µM | 0 | 0 | 0
CCCCS(=O)c1c(O)c2ccccc2[nH]c1=O (stereo unspecified) | 11µM | 0 | 0 | 0
CC1(C)Cc2cccc(C(=O)Nc3ccc(Cl)cc3)c2O1 | 18µM | 0 | 0 | 0
O=[N+]([O-])c1nn(-c2ccc(Cl)cc2)n(O)c1=NCc1cccnc1 | 13µM | 0 | 0 | -
Cc1ccccc1[C@@]1(C)ON(c2ccccc2C(F)(F)F)C1=O | 0 | 0 | 0 | 0
O=C(COc1ccc(Cl)cc1)Nc1cc(NC(=O)COc2ccc(Cl)cc2)cc(C(=O)O)c1 | 0 | 0 | 0 | 0
SMILES | TDP-43 yeast inh | Abeta yeast res | aSyn yeast inh | FUS yeast rescue
CC(=O)c1cccc(NC(=O)N2CCCc3ccccc32)c1 | ? | 0 | 0 | 0
Clc1cccc(Cc2c(-c3cccc(Cl)c3)nc3ccc(Br)cn23)c1 | 35µM | 0 | 0 | 0
Cc1cccc(N2CCN(C(=O)c3ccc4c(c3)c(C)c(C)n4C)CC2C)c1 (stereo unspecified) | 16µM | 0 | 0 | ?
CC(=O)Nc1ccc(/C=C2\C=C(C(O)c3ccc(NC(C)=O)cc3)c3ccccc32)cc1 (stereo unspecified) | - | - | 0 | -
CC1CCN(C(=O)c2ccc(NC3=C(Cl)C(=O)N(Cc4ccccc4)C3=O)cc2)CC1 | 0 | 0 | ? | 0
COCc1cccc(-c2csc(C(O)c3ccc(F)c(OC)c3)n2)c1 (stereo unspecified) | ? | ? | 0 | 0
CC1=NN(C(=O)CCc2ccc3c(c2)OCO3)C(O)(C(F)(F)F)C1 (stereo unspecified) | 0 | 0 | 0 | 0
CSc1nc2ccccc2n1Cc1cccc(F)c1 | 17.8µM | 0 | 0 | 0
N#Cc1nc(-c2cccs2)oc1NCc1ccc2c(c1)OCO2 | 28.2µM | 0 | 0 | 0
S=c1[nH]nc(-c2ccc(Cl)cc2)n1-c1ccc(Cl)cc1 | 0 | 10µM | 0 | 0
Cc1cccc(C(=O)N2CCC(=O)N([C@H](COCc3cccc(Cl)c3)Cc3ccccc3)CC2)c1 | 35µM | 0 | ? | ?
CN(CC(=O)Nc1ccccc1Br)C(=O)c1cc2c(s1)CCCCC2 | 18µM | 0 | 0 | 0
